For 3 compounds, outcome and AC50 results are on record in PubChem BioAssay (EPA / NIEHS).

Values joined by “and” are separate entries in the source; they are usually repeats but may differ in a detail not shown here. Equal entries are not always repeated. Active and inactive are the calls of the source. Rule for the calls: active = hit-call score of the fitted dose curve at least 0.9, where 1 is the maximum; inactive = score below 0.9.

Read-out in test [1]: urokinase plasminogen activator (uPA), PLAU (gene 5328)
Description: BSK_KF3CT_uPA: BioMAP Diversity Plus: KF3CT Assay for urokinase plasminogen activator (uPA) Biomarker Activity (AID 2283075). Conditions: primary human keratinocytes with fibroblasts; actives raise or lower the signal. The gist of the method:
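ELISA read-out of uPA 24 h after dosing human skin keratinocytes co-cultured with foreskin fibroblasts. Signal change fitted both ways relative to DMSO; sulforhodamine B on parallel cultures marks overt cytotoxicity.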

Read-out in test [2]: CD40, CD40 (gene 958)
Nature of the test: BSK_LPS_CD40: BioMAP Diversity Plus: LPS Assay for CD40 Biomarker Activity (AID 2283076). Conditions: primary human HUVEC with PBMC; actives raise or lower the signal. The gist of the method:
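Primary human umbilical vein endothelial cells co-cultured with peripheral blood mononuclear cells, LPS-stimulated, were dosed with chemical and read 24 h later. CD40 levels were measured by ELISA and fitted bidirectionally against DMSO as negative control and baseline.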

Read-out in test [3]: E-selectin (Homo sapiens) (UniProt P16581)
Nature of the test: BSK_LPS_Eselectin: BioMAP Diversity Plus: LPS Assay for Eselectin Biomarker Activity (AID 2283077). Conditions: primary human HUVEC with PBMC; actives raise or lower the signal. The method, boiled down:
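Human umbilical vein endothelial cells co-cultured with peripheral blood mononuclear cells under LPS stimulation; E-selectin measured by ELISA 24 h after chemical dosing. Activity fitted bidirectionally against DMSO as negative control and baseline.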

Read-out in test [4]: Interleukin-8 (IL8), CXCL8 (gene 3576)
Nature of the test: BSK_LPS_IL8: BioMAP Diversity Plus: LPS Assay for Interleukin-8 (IL8) Biomarker Activity (AID 2283078). Conditions: primary human HUVEC with PBMC; actives raise or lower the signal. The method, boiled down:
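Human umbilical vein endothelial cells co-cultured with PBMC were stimulated with LPS; IL-8 levels were measured by ELISA 24 h after chemical dosing. Activity was fitted bidirectionally against DMSO as negative control and baseline.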

Test [5] in a line: BSK_LPS_SRB: Viability Assessment in the BioMAP Diversity Plus: LPS Assay (AID 2283079).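 Note: total protein by sulforhodamine B absorbance as a cytotoxicity measure; measured one day after compound addition.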 Conditions: primary human HUVEC with PBMC. The gist of the method:
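Human umbilical vein endothelial cells co-cultured with PBMC (LPS system) were dosed for 24 h. Total protein was stained with 0.1% sulforhodamine B after 10% TCA fixation, read at 560 nm, and fitted bidirectionally against DMSO baseline.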

Read-out in test [6]: Interleukin-1 alpha (IL1a), IL1A (gene 3552)
Nature of the test: BSK_LPS_IL1a: BioMAP Diversity Plus: LPS Assay for Interleukin-1 alpha (IL1a) Biomarker Activity (AID 2283080). Conditions: primary human HUVEC with PBMC; actives raise or lower the signal. The gist of the method: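 Human umbilical vein endothelial cells co-cultured with peripheral blood mononuclear cells were LPS-stimulated and exposed to test chemicals for 24 h. IL-1 alpha was quantified by ELISA, with bidirectional curve fitting against DMSO as the negative control and baseline.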

Read-out in test [7]: Monocyte Chemoattractant Protein-1 (MCP1), CCL2 (gene 6347)
Nature of the test: BSK_LPS_MCP1: BioMAP Diversity Plus: LPS Assay for Monocyte Chemoattractant Protein-1 (MCP1) Biomarker Activity (AID 2283081).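 For AC50: co-culture stimulated with LPS; secreted MCP-1 protein quantified by ELISA in culture supernatant.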 Conditions: primary human HUVEC with PBMC; actives raise or lower the signal. The gist of the method: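 HUVEC plus PBMC co-culture (human primary cells, LPS system) exposed to test chemical for 24 h; MCP-1 measured by ELISA. Bidirectional curve fitting against DMSO baseline; parallel SRB total-protein staining flags overt cytotoxicity.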

Test [8] is described as follows: BSK_LPS_PGE2: BioMAP Diversity Plus: LPS Assay for Prostaglandin E2 (PGE2) Biomarker Activity (AID 2283082).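 For AC50: secreted prostaglandin E2 measured by ELISA in LPS-stimulated co-culture.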 Conditions: primary human HUVEC with PBMC; actives raise or lower the signal. The method, boiled down:
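Primary human endothelial cells and blood mononuclear cells, co-cultured with LPS, receive test chemical; PGE2 ELISA follows at 24 h, with SRB-stained parallel cultures flagging cytotoxicity.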

Read-out in test [9]: Macrophage colony-stimulating factor (MCSF), CSF1 (gene 1435)
Description: BSK_LPS_MCSF: BioMAP Diversity Plus: LPS Assay for Macrophage colony-stimulating factor (MCSF) Biomarker Activity (AID 2283083). Conditions: primary human HUVEC with PBMC; actives raise or lower the signal. The gist of the method: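 Human umbilical vein endothelial cells co-cultured with peripheral blood mononuclear cells were exposed to compound for 24 h. M-CSF levels were measured by ELISA, and bidirectional curve fitting used DMSO as the negative control and baseline.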

Read-out in test [10]: Tissue Factor, F3 (gene 2152)
Nature of the test: BSK_LPS_TissueFactor: BioMAP Diversity Plus: LPS Assay for Tissue Factor Biomarker Activity (AID 2283084). Conditions: primary human HUVEC with PBMC; actives raise or lower the signal. The gist of the method: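 Human umbilical vein endothelial cells co-cultured with peripheral blood mononuclear cells were dosed and stimulated with LPS. Cell-surface CD142 was quantified by ELISA at 24 h. Activity was fitted bidirectionally against DMSO baseline.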

Read-out in test [11]: Tumor necrosis factor (Homo sapiens) (UniProt P01375)
Description: BSK_LPS_TNFa: BioMAP Diversity Plus: LPS Assay for Tumour Necrosis Factor alpha (TNFa) Biomarker Activity (AID 2283085).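 For AC50: TNFa protein level quantified by ELISA in the co-culture.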 Conditions: primary human HUVEC with PBMC; actives raise or lower the signal. The gist of the method:
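ELISA-based TNFa endpoint in a human endothelial–PBMC co-culture sampled 24 h post-exposure. Curves were fitted in both directions using DMSO as baseline of activity.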

Read-out in test [12]: Vascular cell adhesion molecule 1 (VCAM1), VCAM1 (gene 7412)
Description: BSK_LPS_VCAM1: BioMAP Diversity Plus: LPS Assay for Vascular cell adhesion molecule 1 (VCAM1) Biomarker Activity (AID 2283086). Conditions: primary human HUVEC with PBMC; actives raise or lower the signal. The method, boiled down:
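Measured by ELISA: VCAM-1 in LPS-activated HUVEC/PBMC co-cultures 24 h after treatment. Values reflect bidirectional fitting with DMSO as baseline.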

Read-out in another test: CD38, CD38 (gene 952)
Description: BSK_SAg_CD38: BioMAP Diversity Plus: SAg Assay for CD38 Biomarker Activity (AID 2283087). Conditions: primary human HUVEC with PBMC; actives raise or lower the signal. The gist of the method:
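Measures CD38 on a human endothelial/PBMC co-culture driven by SEB and TSST-1, 24 h after compound exposure, using ELISA with fluorescence detection; DMSO defines baseline for bidirectional curve fitting.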

Read-out in test [13]: CD40, CD40 (gene 958)
Description: BSK_SAg_CD40: BioMAP Diversity Plus: SAg Assay for CD40 Biomarker Activity (AID 2283088). Conditions: primary human HUVEC with PBMC; actives raise or lower the signal. The method, boiled down: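 Human umbilical vein endothelial cells co-cultured with PBMC; CD40 levels measured by ELISA with fluorescence read-out 24 h after chemical dosing. Gain or loss of signal fitted bidirectionally against DMSO baseline.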

Read-out in test [14]: Monocyte Chemoattractant Protein-1 (MCP1), CCL2 (gene 6347)
Nature of the test: BSK_SAg_MCP1: BioMAP Diversity Plus: SAg Assay for Monocyte Chemoattractant Protein-1 (MCP1) Biomarker Activity (AID 2283090). Conditions: primary human HUVEC with PBMC; actives raise or lower the signal. The gist of the method:
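Values derive from bidirectional fitting of ELISA-measured MCP1 against DMSO controls. Readings were taken 24 h after dosing human vascular endothelial cells co-cultured with peripheral blood mononuclear cells under superantigen stimulation.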

Read-out in test [15]: E-selectin (Homo sapiens) (UniProt P16581)
Nature of the test: BSK_SAg_Eselectin: BioMAP Diversity Plus: SAg Assay for Eselectin Biomarker Activity (AID 2283091). Conditions: primary human HUVEC with PBMC; actives raise or lower the signal. The gist of the method: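 HUVEC co-cultured with PBMC, compound dosed then read at 24 h; E-selectin measured by ELISA. Activity fitted bidirectionally against DMSO as negative control and baseline.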

Read-out in test [16]: Monokine induced gamma interferon (MIG), CXCL9 (gene 4283)
Description: BSK_SAg_MIG: BioMAP Diversity Plus: SAg Assay for Monokine induced gamma interferon (MIG) Biomarker Activity (AID 2283092). Conditions: primary human HUVEC with PBMC; actives raise or lower the signal. The method, boiled down:
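HUVEC plus human PBMC co-culture, chemicals dosed and MIG (CXCL9) quantified by ELISA at 24 h. Bidirectional curve fitting against DMSO as negative control and baseline, so both gain and loss of signal count as activity.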

A short description of test [17]: BSK_SAg_PBMCCytotoxicity: PBMC Cytotoxicity Assessment in the BioMAP Diversity Plus: SAg Assay (AID 2283093).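 Note: PBMC viability measured as Alamar Blue reduction fluorescence at 546/580 nm; fitted both ways against DMSO so a hit may be loss or gain of signal.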 Conditions: primary human HUVEC with PBMC. The method, boiled down:
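Alamar Blue reduction (6 h, ex/em 546/580 nm) read after 90 h culture of PBMC pre-dosed 1 h then stimulated with SEB plus TSST-1, 20 ng/mL each. Gain or loss of signal fitted relative to DMSO.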

Read-out in test [18]: Interleukin-8 (IL8), CXCL8 (gene 3576)
Nature of the test: BSK_SAg_IL8: BioMAP Diversity Plus: SAg Assay for Interleukin-8 (IL8) Biomarker Activity (AID 2283094). Conditions: primary human HUVEC with PBMC; actives raise or lower the signal. The method, boiled down: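 Primary human endothelial cells with PBMC, exposed 24 h; IL-8 determined by ELISA, analysed bidirectionally relative to DMSO.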

The nature of test [19]: BSK_SAg_Proliferation: Cell Proliferation Assessment in the BioMAP Diversity Plus: SAg Assay (AID 2283095).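 Note: relative cell number as total protein by SRB absorbance in sub-confluent culture.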 Conditions: primary human HUVEC with PBMC. The gist of the method:
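A human primary co-culture of umbilical vein endothelium and blood mononuclear cells receives compound; relative cell number is quantified at 96 h by SRB staining and 560 nm absorbance, with DMSO-referenced bidirectional curve fitting.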

As a reminder, the AC50 is the concentration at which the activity in the assay is half-maximal.

Chain of E-selectin (Homo sapiens) (P16581 whole entry, looked up): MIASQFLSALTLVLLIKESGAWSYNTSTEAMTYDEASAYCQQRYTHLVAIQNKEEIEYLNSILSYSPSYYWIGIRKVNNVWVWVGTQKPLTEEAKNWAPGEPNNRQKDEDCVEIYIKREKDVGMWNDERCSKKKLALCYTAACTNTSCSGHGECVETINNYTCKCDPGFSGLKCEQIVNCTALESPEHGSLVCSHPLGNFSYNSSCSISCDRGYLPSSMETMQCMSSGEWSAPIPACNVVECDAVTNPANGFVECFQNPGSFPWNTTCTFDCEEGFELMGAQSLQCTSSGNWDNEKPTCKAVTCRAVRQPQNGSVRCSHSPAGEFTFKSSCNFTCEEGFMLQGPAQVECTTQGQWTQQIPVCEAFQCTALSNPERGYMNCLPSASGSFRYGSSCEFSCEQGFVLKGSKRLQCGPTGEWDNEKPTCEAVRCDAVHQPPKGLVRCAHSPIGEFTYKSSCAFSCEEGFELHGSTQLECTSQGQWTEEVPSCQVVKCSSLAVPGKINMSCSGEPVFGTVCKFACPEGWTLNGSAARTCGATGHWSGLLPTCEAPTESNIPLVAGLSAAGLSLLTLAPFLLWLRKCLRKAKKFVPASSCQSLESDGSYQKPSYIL
Chain of Tumor necrosis factor (Homo sapiens) (P01375 whole entry, looked up): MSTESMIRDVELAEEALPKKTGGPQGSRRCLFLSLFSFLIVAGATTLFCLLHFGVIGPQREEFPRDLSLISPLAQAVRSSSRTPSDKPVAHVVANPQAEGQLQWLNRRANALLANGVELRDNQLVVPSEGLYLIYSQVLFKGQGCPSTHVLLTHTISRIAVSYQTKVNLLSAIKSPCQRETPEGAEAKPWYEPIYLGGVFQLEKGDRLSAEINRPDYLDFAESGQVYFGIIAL

On to `CO[Si](OC)(OC)c1ccccc1`, for which the outcome in test [1] was “inactive”; with CD40, CD40 (gene 958) [2], “inactive”; in test [3], “inactive”; in [4], “inactive”; in [5] it was “inactive”; in [6], “inactive”. Also, the outcome in test [7], in test [8], in test [9], in [10], in test [11] and in test [12] was inactive. The outcome is “inactive” with CD38, CD38 (gene 952); “inactive” with CD40, CD40 (gene 958) [13]; “inactive” in test [14]; “inactive” in test [15]; “inactive” in test [16]; “inactive” in test [17]. For the same compound, the result in test [18] and in test [19] was inactive.
For `CCOC(=O)c1ccccc1C(=C1C=C(Br)C(=O)C(Br)=C1)c1cc(Br)c(O)c(Br)c1`, the AC50 in test [1] is 3.6 µM (active) and 3.63 µM (active); with CD40, CD40 (gene 958) [2] it was 20.9 µM (active) and 17.5 µM (active); in test [3], 21.2 µM (active) and 21.8 µM (active); in test [4], 23 µM (active) and 22.9 µM (active); in test [5], 20.6 µM (active) and 23.2 µM (active); in test [6], 17.8 µM (active) and 14.7 µM (active). The concentration at half-maximal activity (AC50) in [7] is 20.8 µM (active) and 20.9 µM (active); in [8], 19.1 µM (active) and 19 µM (active); in test [9], 18.7 µM (active) and 17.4 µM (active); in test [10] it was 18.2 µM (active) and 12.6 µM (active); in test [11], 19.1 µM (active) and 18.9 µM (active); in test [12], 20.2 µM (active) and 19.9 µM (active). Besides, the AC50 with CD38, CD38 (gene 952) is 20.4 µM (active) and 18.8 µM (active); in the test with CD40, CD40 (gene 958) [13], 19.4 µM (active) and 19.1 µM (active); in [14] it was 20.7 µM (active) and 21 µM (active); in test [15], 20.1 µM (active) and 18.8 µM (active); in test [16], 22.2 µM (active) and 23 µM (active); in test [18], 19 µM (active) and 18 µM (active). Besides, the AC50 in test [19] is 18.3 µM (active) and 20.1 µM (active). In addition, the result in test [17] was inactive.
On to `CC(C)C(=O)C(C)C`, for which the outcome in test [1] is “inactive”; with CD40, CD40 (gene 958) [2], “inactive”; in test [3], “inactive”; in [4] it was “inactive”; in test [5], “inactive”; in test [6], “inactive”. Further, the result in test [7], in [8], in test [9], in test [10], in test [11] and in [12] was inactive. The outcome is “inactive” in the test with CD38, CD38 (gene 952); “inactive” with CD40, CD40 (gene 958) [13]; “inactive” in test [14]; “inactive” in test [15]; “inactive” in [16]; “inactive” in test [17]. Further, the outcome in test [18] and in [19] was inactive.
